According to PMC7819943, “Rice protein-binding microarrays: a tool to detect cis-acting elements near promoter regions in rice”:
Whole data set: some 68,000 sequences, median “fluorescence intensity (a.u.)” near 9,100, cut for the highest 2% near 16,000. The list comes from a sample in which the highest values are over-represented; it also holds similar and randomly drawn sequences.

Target: OsWRKY34 (Oryza sativa, UniProt Q0JBA9 1-250)
Test: protein-binding microarray (RPBM); PBS, 2% BSA, 51.3 ng/ul salmon testes DNA, 50 uM zinc acetate, 200 nM TF, 25 C, 1 h; high values mean tight binding
Details: protein: recombinant; tags: N-terminal polyhistidine and DsRed monomer fusion (pET32a); label: CyDye5-dUTP incorporated in the synthesized complementary strand; 3' TTTTT single-stranded linker to array surface; dsDNA, one strand shown
In short: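 Binding signal is defined as the fluorescence intensity of each feature in arbitrary units, read on an Axon 4000B scanner. Transcription factors with N-terminal polyhistidine and DsRed fusions came from E. coli BL21-CodonPlus and were purified on Ni–NTA. They were incubated at 200 nM for 1 h at 25 °C on a custom Agilent array that had been made double-stranded with Cy5-dUTP, with 50 µM zinc acetate present, and the array was washed.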

Chain of OsWRKY34 (Q0JBA9 entry or part of it): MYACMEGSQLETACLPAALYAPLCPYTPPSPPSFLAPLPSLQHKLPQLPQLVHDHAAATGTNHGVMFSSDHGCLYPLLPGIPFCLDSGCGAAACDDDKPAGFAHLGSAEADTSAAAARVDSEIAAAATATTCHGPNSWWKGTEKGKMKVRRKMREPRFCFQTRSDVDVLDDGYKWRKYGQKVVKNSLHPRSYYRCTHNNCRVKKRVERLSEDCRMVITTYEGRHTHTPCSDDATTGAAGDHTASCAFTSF

First: ACAATTAACACACGTAAACACTATCTGCTATTGTAAAAAACGGAGTCACCTAGTGCAG
Second: AAACAATTATCTAAAAACCTCACTATTAATAGAGAGATTCCGGAGTCACCTAGTGCAG
The binding signal of the first is lower: 8460 fluorescence intensity (a.u.) for the first, 38700 fluorescence intensity (a.u.) for the second.

Compared with “ACTTTTTATACGCAACTTTCATTGCATATATTTTACTTTTCGGAGTCACCTAGTGCAG”, “TGTGTTGCTCTCTCTTCACTTGGTTGGCGGCGGCGCTGCGCGGAGTCACCTAGTGCAG” is lower in binding signal: 9540 fluorescence intensity (a.u.) for the first, 8060 fluorescence intensity (a.u.) for the second.

Compared with “ATCTCAATGAGTTGGTCGTTTGCTGCTTCTCTATAGTGAACGGAGTCACCTAGTGCAG”, “CTGTAGTGTTGCTTGGTTTCTCTTTTTTGCCTCTTCACGGCGGAGTCACCTAGTGCAG” is higher in binding signal: 9140 fluorescence intensity (a.u.) for the first, 13200 fluorescence intensity (a.u.) for the second.

Compared with “AAGAATTTTGCTTTGGTTCAACCTTTTTTCTCTTCTTTCTCGGAGTCACCTAGTGCAG”, “TATATAACACAAAATAAGATCAACGTTGACCCGGGTTGACCGGAGTCACCTAGTGCAG” is lower in binding signal: 11300 fluorescence intensity (a.u.) for the first, 10200 fluorescence intensity (a.u.) for the second.

Compared with “ACCTTCTTACCCACTCCACCCACTGACAACGTTGGCCACCCGGAGTCACCTAGTGCAG”, “CAACGTTGACCCGGGTTGACCCACGGTTCTTCAACAAATGCGGAGTCACCTAGTGCAG” is higher in binding signal: 9360 fluorescence intensity (a.u.) for the first, 20700 fluorescence intensity (a.u.) for the second.

Going from “TGGTTTGGTTTGCTTCTTCTCTGCTTCAACGGTTGGTCGACGGAGTCACCTAGTGCAG” to “GGGTTGGTTTGGTTTGGTTGCTTCTTCTCTGCTTCAACGGCGGAGTCACCTAGTGCAG”, the binding signal rises from 16900 fluorescence intensity (a.u.) to 40000 fluorescence intensity (a.u.).

Compared with “CCGTTCGCCACGTCCATCCGTTTTCTGTGCCATAGGCAGGCGGAGTCACCTAGTGCAG”, “GCGTGCTAAACCCTTGTGATCCGTGTATTTAACCACCTTCCGGAGTCACCTAGTGCAG” is higher in binding signal: 9340 fluorescence intensity (a.u.) for the first, 11700 fluorescence intensity (a.u.) for the second.

Going from “ATTGGATCGGATCAGATCCCTTTTGCGCACCACTCGCCTTCGGAGTCACCTAGTGCAG” to “TCGAGGAGTGGATGGACGGATGGGTGGGTCATCACTGGTCCGGAGTCACCTAGTGCAG”, the binding signal rises from 8750 fluorescence intensity (a.u.) to 8840 fluorescence intensity (a.u.).

First: CCTCACGCAATTCCACAACTGCTGCTCCCACCCTCATCAGCGGAGTCACCTAGTGCAG
Second: TTTGCAATATCAGGGGTGTGTTACATATGTATTTCGATTTCGGAGTCACCTAGTGCAG
The binding signal of the first is lower: 9580 fluorescence intensity (a.u.) for the first, 12400 fluorescence intensity (a.u.) for the second.

First: TCTACCCGCCTTCCTTTTAGTCCCCGCGTCTCCACAAAATCGGAGTCACCTAGTGCAG
Second: TATTTTCCGTGTGTACCGTTCCGGTTATCAATACCAGCGCCGGAGTCACCTAGTGCAG
The binding signal of the first is higher: 10100 fluorescence intensity (a.u.) for the first, 8380 fluorescence intensity (a.u.) for the second.

Compared with “GCCATCAAGCTACGCCATTCAGCATTGCAACGACGACGTCCGGAGTCACCTAGTGCAG”, “TCATCCCACCGACGTCAGCAAGCCATCGCCATCAAGCCCACGGAGTCACCTAGTGCAG” is lower in binding signal: 64300 fluorescence intensity (a.u.) for the first, 9760 fluorescence intensity (a.u.) for the second.

Compared with “CAGCCGCCCTACGTCAGCCAAGTCCAACGACAACGCCCAACGGAGTCACCTAGTGCAG”, “ACCTCTGCTGATTCTTCTTGCTGTTTCTTTGTTGCGCATTCGGAGTCACCTAGTGCAG” is higher in binding signal: 8200 fluorescence intensity (a.u.) for the first, 11500 fluorescence intensity (a.u.) for the second.

Compared with “CACCTCGCGCCGCGCCCCATCCTTATCGTCATGACACGCCCGGAGTCACCTAGTGCAG”, “GGTTTTTTTTGGATTTATTGCTTTGTCACGTCTGGATCGTCGGAGTCACCTAGTGCAG” is higher in binding signal: 8810 fluorescence intensity (a.u.) for the first, 20500 fluorescence intensity (a.u.) for the second.

Going from “TCTTAGTATCCTTGGTTGTTGGATTTTTAGTTTGCTTTATCGGAGTCACCTAGTGCAG” to “GTTGGTTTTGGGGTTTTGGAGCGTTGCGGATTGCCACGGCCGGAGTCACCTAGTGCAG”, the binding signal rises from 9350 fluorescence intensity (a.u.) to 10300 fluorescence intensity (a.u.).

Going from “TGGAGAGCGTTGCTTTTTTTGGGCGGGTTTGGATTTTTATCGGAGTCACCTAGTGCAG” to “AACTCTGGCACGATTTTTTTTATTGCAGTTTTCGTCGGATCGGAGTCACCTAGTGCAG”, the binding signal falls from 21600 fluorescence intensity (a.u.) to 11400 fluorescence intensity (a.u.).

Compared with “TTGCTTGTCTGTTTGTTTTATTTATTTATGACGTCATTATCGGAGTCACCTAGTGCAG”, “GAGGAGCTCGCCAATTGTTCCGCGTCATATCGCCAGCTCTCGGAGTCACCTAGTGCAG” is lower in binding signal: 12600 fluorescence intensity (a.u.) for the first, 9060 fluorescence intensity (a.u.) for the second.

Going from “AACCTCTCATTTAATAAGATTCATCACAGTCTTTTTTTTTCGGAGTCACCTAGTGCAG” to “AGGAGCCAGACTTAGTTGGTGTAAGCCATTTACTAGTTGACGGAGTCACCTAGTGCAG”, the binding signal rises from 9990 fluorescence intensity (a.u.) to 22800 fluorescence intensity (a.u.).

Going from “ATAGTTGGTGTGTTTATGTAGACTTATTCTATTTTGACGTCGGAGTCACCTAGTGCAG” to “TCATTTTGACTTTTTTTAGTCAAACTCTTTTAATTTTAATCGGAGTCACCTAGTGCAG”, the binding signal rises from 10400 fluorescence intensity (a.u.) to 19600 fluorescence intensity (a.u.).

Going from “GTTGCTGGTTTTGTTAGTTTGGTGACCTTGACTTGTAAGACGGAGTCACCTAGTGCAG” to “GACTTGATTTTTTTTCTTAATTTGACCTTTTAATTTCAAACGGAGTCACCTAGTGCAG”, the binding signal falls from 8670 fluorescence intensity (a.u.) to 8080 fluorescence intensity (a.u.).

Compared with “GATTCTAGTCAAATTTCTTTTAATTTTGACTACGTTTATACGGAGTCACCTAGTGCAG”, “TACCATTTCTTTCTTGCTTTTTTAATGCCTAAATCATCTTCGGAGTCACCTAGTGCAG” is lower in binding signal: 11200 fluorescence intensity (a.u.) for the first, 8050 fluorescence intensity (a.u.) for the second.

First: AGTAATTTGACTTTTTCCTTAATCAAACTTCTTTAAGTTTCGGAGTCACCTAGTGCAG
Second: CCTCTAAATTTTAAGATTTTTTTAATCATTTTACCATTTTCGGAGTCACCTAGTGCAG
The binding signal of the first is lower: 10600 fluorescence intensity (a.u.) for the first, 65200 fluorescence intensity (a.u.) for the second.

First: GTCATTTTGTCTTTTTCTCTAAGTCAAACTTCTTTAATTTCGGAGTCACCTAGTGCAG
Second: TCGTTGACTTTTTTCTTAGTCAAATTTCTTTAAGTTTGACCGGAGTCACCTAGTGCAG
The binding signal of the first is lower: 10900 fluorescence intensity (a.u.) for the first, 42400 fluorescence intensity (a.u.) for the second.
